# Several values for one entry are separate records, joined by “and”; a condition that tells them apart may be missing. Equal values may be shown once. Unmarked numbers belong to inactive results. Inconclusive results are not listed. Entries that show only a call come without a potency. A structure can be active in one record and inactive in another. Activity calls are given as the source filed them. Unless noted, calls come from the whole dose curve; as a rule, active = well fitted curve in the direction sought with a large enough effect; inconclusive = small, poorly fitted or top-dose-only effect, or another doubt; inactive = no such curve, though single readings can be large; an effect the other way counts as inactive or inconclusive.
# Experiments:
# [1] = system: Hek293T; assay: Primary qHTS to identify gynecologic anti-cancer compounds using libraries of approved drugs and bioactive compounds (AID 1345084); conditions: Gynecologic cancer cell panel viability, ATPlite luminescence, 48 h, control line for the selectivity index; series mostly up to 57.5 µM; note: nearly all actives have a fitted effect of over 55% in size
# Summary of the method: (§1)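 Five-point cytotoxicity, 48 h drug exposure at 37 C, 5% CO2, on cells seeded 16 h beforehand. ATP content read by ATPlite luminescence.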
# [2] = system: JEG-3; assay: as above; conditions: Gynecologic cancer cell panel viability, ATPlite luminescence, 48 h; series mostly up to 57.5 µM
# Summary of the method: as §1
# [3] = system: OV90; assay: as above; conditions: Gynecologic cancer cell panel viability, ATPlite luminescence, 48 h; series mostly up to 57.5 µM
# Summary of the method: as §1
# [4] = system: PA-1; assay: as above; conditions: Gynecologic cancer cell panel viability, ATPlite luminescence, 48 h; series mostly up to 57.5 µM
# Summary of the method: as §1
# [5] = system: SKOV3; assay: as above; conditions: Gynecologic cancer cell panel viability, ATPlite luminescence, 48 h; series mostly up to 57.5 µM
# Summary of the method: as §1
# [6] = system: Tov-21-G; assay: as above; conditions: Gynecologic cancer cell panel viability, ATPlite luminescence, 48 h; series mostly up to 57.5 µM
# Summary of the method: as §1
# [7] = system: Tov112D; assay: as above; conditions: Gynecologic cancer cell panel viability, ATPlite luminescence, 48 h; series mostly up to 57.5 µM
# Summary of the method: as §1
# [8] = Drug repurposing screens with cells derived from glioblastoma tumor samples (AID 1345199); conditions: GBM patient neurospheres viability, ATP luminescence, 48 h; note: nearly all actives have a fitted effect of over 40% in size; note: potency is the fitted concentration of half-maximal effect
# Summary of the method: (§2)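 Four patient lines of CD133+ GBM neurospheres were screened at several concentrations; hits were retested in those lines plus three slower-growing GBM lines, using 48-hour treatment and ATP-based viability.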
# [9] = system: astro; assay: as above; conditions: viability, ATP luminescence, 48 h; series mostly up to 45.9 µM
# Summary of the method: as §2
# [10] = biological target: Nuclear receptor subfamily 1 group I member 2 (Rattus norvegicus) (UniProt Q9R1A7); assay: qHTS assay for small molecule activators of the rat pregnane X receptor (rPXR) signaling pathway (AID 651751; call rule not given here); conditions: rPXR reporter cells, luciferase (One-Glo), 24 h
# Sequence of Nuclear receptor subfamily 1 group I member 2 (Rattus norvegicus) (Q9R1A7 whole entry, looked up): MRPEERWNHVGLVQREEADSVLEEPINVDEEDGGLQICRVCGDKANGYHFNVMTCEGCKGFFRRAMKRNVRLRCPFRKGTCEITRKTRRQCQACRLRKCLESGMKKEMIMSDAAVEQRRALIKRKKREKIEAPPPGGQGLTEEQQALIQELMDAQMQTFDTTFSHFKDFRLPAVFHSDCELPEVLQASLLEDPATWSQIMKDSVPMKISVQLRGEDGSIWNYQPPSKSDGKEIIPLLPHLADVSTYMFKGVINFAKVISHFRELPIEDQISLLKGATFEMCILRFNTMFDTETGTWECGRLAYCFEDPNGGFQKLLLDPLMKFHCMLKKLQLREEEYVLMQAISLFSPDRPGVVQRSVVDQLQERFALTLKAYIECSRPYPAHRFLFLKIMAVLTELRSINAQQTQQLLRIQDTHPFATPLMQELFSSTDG
# [11] = qHTS assay for small molecule activators of the human pregnane X receptor (PXR) signaling pathway (AID 720659; call rule not given here)
# [12] = at 45.9 µM (top of the series), tumour line B
# [13] = at 45.9 µM (top of the series), tumour line D
# [14] = at 46 µM (top of the series), tumour line A
# [15] = at 46.1 µM (top of the series), tumour line C
# [16] = at 20 µM (top of the series), tumour line C
# [17] = at 21.2 µM (top of the series), tumour line B
# [18] = at 21.2 µM (top of the series), tumour line D
SMILES,Potency [1],Potency [2],Potency [3],Potency [4],Potency [5],Potency [6],Potency [7],"activity, negative = cell killing [8, 12]","activity, negative = cell killing [8, 13]","activity, negative = cell killing [8, 14]","activity, negative = cell killing [8, 15]",Potency [9],max response [10],outcome [11],Potency ([8]; tumour line A),Potency ([8]; tumour line D),Potency ([8]; tumour line B),"activity, negative = cell killing [8, 16]","activity, negative = cell killing [8, 17]","activity, negative = cell killing [8, 18]"
COc1ccc2[nH]cc(CCNC(C)=O)c2c1,inactive,inactive,inactive,inactive,inactive,inactive,inactive,-3.86%,3.96%,-18.9%,-11.3%,inactive,3.19% and 0.0273% and 3.25%,inactive,,,,,,
CN1CCC(=C2c3ccccc3CC(=O)c3sccc32)CC1,inactive,inactive,inactive,inactive,inactive,inactive,inactive,,,,-13.4%,,,,14.1 µM (active),12.6 µM (active),,,,
CC1(C)O[C@H]2CC(=O)OC[C@]23[C@H]2CC[C@@]4(C)[C@H](c5ccoc5)OC(=O)[C@H]5O[C@]54[C@]2(C)C(=O)C[C@@H]13,inactive,inactive,inactive,inactive,inactive,inactive,inactive,-1.56%,-7.18%,-18.9%,3.51%,inactive,,,,,,,,
CCOC(=O)Nc1ccc(NCc2ccc(F)cc2)nc1N,inactive,inactive,inactive,inactive,inactive,inactive,inactive,-10.5% and -16.1%,-21.3% and 3.4%,,4.51%,inactive,,,10 µM (active),,,,,
CCCCc1oc2ccccc2c1C(=O)c1cc(I)c(OCCN(CC)CC)c(I)c1,inactive,inactive,inactive,inactive,,inactive,inactive,,,,2%,28.2 µM (active) and 20 µM (active),,,7.08 µM (active),11.2 µM (active),25.1 µM (active),,,
Nc1nc2c(ncn2COC(CO)CO)c(=O)[nH]1,inactive,inactive,inactive,inactive,inactive,inactive,inactive,,,,,inactive,,,,,,-13.4%,-13.7%,-24.4%
CC(C)(C)C(=O)Oc1ccc(S(=O)(=O)Nc2ccccc2C(=O)NCC(=O)O)cc1,inactive,inactive,inactive,inactive,,inactive,inactive,-13.7%,-10.4%,-15.5%,-13.4%,inactive,,,,,,,,
Cc1cc(C(C)(C)C)c(O)c(C)c1CC1=NCCN1,inactive,inactive,inactive,inactive,inactive,inactive,inactive,-18.7%,-26.9%,,5.76%,inactive,,,,,,,,
Clc1ccc2nsnc2c1NC1=NCCN1,inactive,inactive,inactive,inactive,inactive,inactive,inactive,-9.87%,1.91%,,8.38%,inactive,,,,,,,,
CC(CCc1ccc(O)cc1)NCCc1ccc(O)c(O)c1 (stereo not drawn),inactive,inactive,inactive,,,inactive,inactive,,,,5.45%,,,,28.2 µM (active),,31.6 µM (active),,,
Cn1cnc2c1c(=O)[nH]c(=O)n2C,inactive,inactive,inactive,inactive,inactive,inactive,inactive,0.295%,-15.5%,,1.28%,inactive,2.94%,,,,,,,
CCOC(=O)c1ncn2c1CN(C)C(=O)c1cc(F)ccc1-2,inactive,inactive,inactive,inactive,inactive,inactive,inactive,-16%,3.15%,,4.97%,inactive,,,,,,,,
CN1C(C(=O)Nc2ccccn2)=C(O)c2ccccc2S1(=O)=O,inactive,inactive,inactive,inactive,,inactive,inactive,,,,,inactive,,,,,,-3.14%,-6.49%,0.702%
CCOC(=O)C(C)(C)Oc1ccc(Cl)cc1,inactive,inactive,inactive,inactive,inactive,inactive,inactive,-9.66%,-5.13%,,5.62%,inactive,2.24%,inactive,,,,,,
O=C(C1CCCCC1)N1CC(=O)N2CCc3ccccc3C2C1 (stereo not drawn),inactive,inactive,inactive,inactive,inactive,inactive,inactive,-15.1%,-7.27%,,-6.57%,inactive,,,,,,,,

# — PubChem BioAssay (NCATS)
